Sfp PPTase inh: blocks B. subtilis Sfp PPTase activity. Biochemical Sfp PPTase activity, qHTS. Potency, µM, for the others: largest response in the series, negative = inhibition, actives largely listed as inhibitors. AID 1490. Q9F4F7. actives 3.5% (n = 310,000);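 note: the enzyme is Sfp with the accession as filed and its product quenches rhodamine fluorescence; 0% = enzyme reaction without inhibitor and -100% = no enzyme wells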
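Compounds were incubated with enzyme (final 15 nM) for 15 min at room temperature before substrate addition started the reaction. Fluorescence at 525 nm excitation, 598 nm emission was recorded immediately and after 30 minutes.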
G9a inh: G9a (human) methyltransferase inhibition | AID 504332 | G9a H3K9 monomethylation, AlphaScreen, 2 h | actives 8.8% (n = 350,000) | Q96KQ7 | Potency, µM (doses to about 102 µM), for inactives: at the highest dose activity, negative = inhibition, hits mostly inhibitors; note: % is set by controls: 0 for no effect and ±100 for the full control effect; nearly all actives have a fitted effect of over 75% in size
Target sequence (Q96KQ7 913-1193 limits assumed): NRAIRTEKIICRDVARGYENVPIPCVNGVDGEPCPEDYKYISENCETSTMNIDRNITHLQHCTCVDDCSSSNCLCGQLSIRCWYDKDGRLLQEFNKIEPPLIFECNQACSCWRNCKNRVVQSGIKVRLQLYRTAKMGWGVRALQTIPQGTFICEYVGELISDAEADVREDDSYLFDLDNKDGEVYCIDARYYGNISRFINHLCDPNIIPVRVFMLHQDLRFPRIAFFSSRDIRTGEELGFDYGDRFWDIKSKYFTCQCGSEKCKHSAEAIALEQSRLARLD
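Quantitative HTS format: methyltransferase activity on a biotin-tagged H3K9 peptide is measured by AlphaScreen, using a rabbit anti-monomethyl-H3K9 antibody with streptavidin donor and anti-IgG acceptor beads. Final levels are 20 nM enzyme, 500 nM peptide, 20 uM SAM; 2 h RT.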
BAZ2B block: inhibitors of human BAZ2B bromodomain. AlphaScreen BAZ2B-H3K14Ac peptide displacement. AID 504333. Potency, µM (doses to about 114 µM), for inactives: top-dose activity change, negative = inhibition, actives largely listed as inhibitors. actives 4.4% (n = 360,000); note: % is set by controls: 0 for no effect and ±100 for the full control effect; nearly all actives have a fitted effect of over 60% in size
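BAZ2B (50 nM) with biotin-H3(5-23)K14Ac peptide (50 nM) in PBS pH 7.4, 0.01% Tween-20, preformed 30 min, then compound 30 min at room temperature; top concentration 110uM. AlphaScreen streptavidin donor/nickel chelate acceptor beads (10 ug/mL final), 20 min dark, signal read.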
L3MBTL1 block: blocks human L3MBTL1 | AlphaScreen L3MBTL1–H3K9me1 peptide binding | Potency, µM (doses to about 57.1 µM), for inactives: top-dose activity, negative = inhibition, hits mostly inhibitors | actives 0.66% (n = 230,000) | AID 485360; note: % is set by controls: 0 for no effect and ±100 for the full control effect; nearly all actives have a fitted effect of over 60% in size
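First, the protein-peptide complex forms for 30 min at room temperature (L3MBTL1 50 nM, biotinylated H3K9me1 peptide 75 nM). Next, compounds are pin-transferred and incubated 30 min. Finally, AlphaScreen beads are added and read after 30 min.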
HP1b binding inh: inhibitors of HP1-beta chromodomain binding to methylated histone tails; AlphaScreen HP1-beta / biotin-H3K9me3 peptide binding; Potency, µM (highest dose often 114 µM), without a hit: at the top dose activity change, negative = inhibition, usual class: inhibitors; actives 0.56% (n = 390,000); note: nearly all actives have a fitted effect of over 70% in size
Target sequence (P83916 whole entry, looked up): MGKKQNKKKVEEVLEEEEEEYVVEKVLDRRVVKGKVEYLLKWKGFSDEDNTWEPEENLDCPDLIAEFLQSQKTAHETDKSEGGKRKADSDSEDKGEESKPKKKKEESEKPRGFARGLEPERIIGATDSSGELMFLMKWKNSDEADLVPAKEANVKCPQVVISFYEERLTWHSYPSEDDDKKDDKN
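HP1-beta protein (50 nM final) preincubated 30 min at room temperature with biotinylated H3(1-18)K9me3 peptide (50 nM) in PBS pH 7.4, 0.01% Tween-20, then compound added for 30 min. AlphaScreen streptavidin donor/nickel chelate acceptor beads (10 ug/mL final), 30 min dark, luminescence read.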
JMJD2A Tudor inh: blocks the human JMJD2A Tudor domain; O75164; AlphaScreen JMJD2A-Tudor / H3K4me3 peptide binding; Potency, µM (series often up to 114 µM), inactives show top-dose activity change, negative = inhibition, actives largely listed as inhibitors; actives 4.4% (n = 390,000); note: % is set by controls: 0 for no effect and ±100 for the full control effect; nearly all actives have a fitted effect of over 50% in size
The depositor's hits bear a star; ? = inconclusive; . = no result shown; [ ] = another dose, or the depositor's remark. An excerpt weighted towards active compounds, which were near 12% of everything screened. Calls come from the whole dose curve; as a rule, active = well fitted curve in the direction sought with a large enough effect; inconclusive = small, poorly fitted or top-dose-only effect, or another doubt; inactive = no such curve, though single readings can be large; an effect the other way counts as inactive or inconclusive. Potency is the fitted concentration of half-maximal effect.

SMILES | Sfp PPTase inh | G9a inh | BAZ2B block | L3MBTL1 block | HP1b binding inh | JMJD2A Tudor inh
COc1ccccc1C(C[N+](=O)[O-])c1c(N)n(C)c(=O)n(C)c1=O (stereo not given) | 6% | -38% | -25% | . | 64% | -14%
CCCCCc1ccc(OCCCC[n+]2ccccc2)c(CCCCC)c1 | 35µM* | ? | . | . | 11% | -21%
O=C1NN(c2cccc(Br)c2)C(=O)/C1=C/c1ccc(-c2cc([N+](=O)[O-])ccc2O)o1 | 16% | -156%[59 µM] | 2.2µM* | . | ? | ?
CCOC(=O)C1(C)Oc2ccccc2C(C(=O)OC)=C1C(=O)OC (stereo not given) | -17% | 28µM* | . | 4% | 63% | 3%
CC1(C)Cc2c(sc3c2c(=O)n(Cc2ccccc2)c2nncn32)CO1 | 12% | 9%[59 µM] | . | 7% | 31% | -5%
Cc1ccc(-n2nc(-c3ccco3)cc2C(=O)O)c(C)c1 | 10µM* | 18µM* | 45µM* | 7.9µM* | -24% | 56µM*
COC(=O)c1c(C)nc(C)c(C(=O)OC)c1-c1ccccc1[N+](=O)[O-] | 10% | . | . | . | . | .
CCn1nnc(NC(=O)CSc2ccc(Cl)cc2)n1 | 0% | 71µM* | ? | ? | -15% | ?
Cn1c(=O)c2c(-c3ccccc3Br)n(CCc3ccccc3)cc2n(C)c1=O | . | ? | ? | . | -20% | ?
Cc1c(N2C(=O)/C(=C3/C(=O)N(C)c4ccccc43)SC2=S)c(=O)n(-c2ccccc2)n1C | -3% | ? | 3% | 10% | 25% | -4%
Cc1cc(C)c2oc(C(=O)Nc3ccc(S(=O)(=O)Nc4ncccn4)cc3)cc(=O)c2c1 | . | -17%[59 µM] | -4% | . | 40% | -12%
Cc1ccc2c(c1C)NC(=O)CC2c1ccc(Cl)cc1Cl (stereo not given) | . | 7%[59 µM] | -12% | . | 8% | -22%
CCOC(=O)c1c(C)[nH]c(C)c1S(=O)(=O)N1CCC(C(=O)NCc2ccc(OC)cc2)CC1 | . | -2%[59 µM] | 3% | . | 3% | 89µM*
CCN1C(=O)[C@H]2[C@H]3CN=C(SCc4ccc(C#N)cc4)N3[C@@](Cc3ccccc3)(C(=O)OC)[C@H]2C1=O | . | . | . | 0% | 34% | -36%
CCSC1(SCC)N=C(N)C2(C#N)C(c3ccc(F)cc3)C12C#N (stereo not given) | -21% | 40µM* | -23% | 3% | 44% | -6%
COc1ccc(C(=O)CSc2nnc(CN3CCCCC3)n2-c2ccc(F)cc2)cc1 | -1% | ? | -30% | 3% | 15% | -26%
Cc1ccc2[nH]c(=O)c(CN(CCc3ccccc3)C(c3nnnn3Cc3ccco3)C(C)C)cc2c1 (stereo not given) | 18µM* | ? | -30% | . | -14% | ?
COc1ccc(C(=O)c2ccccc2)c(O)c1O | 56µM* | . | . | . | . | .
CCCCOc1ccc(C(=O)Nc2nnc3n2CCS3)cc1 | . | 60%[59 µM] | 4% | . | 18%[57 µM] | -14%
Cc1cc(C(=O)Nc2ccc(F)cc2C)n(-c2ccccc2)n1 | -1% | -2% | -1% | . | 32% | -10%
N#Cc1ccccc1NCc1ccccc1 | 3% | 55% | 43% | 17% | 104% | 30%
COc1cccc(C=NCCNC(=O)c2nonc2N)c1O | 45µM* | ? | -33% | -3% | 11% | -19%
C=C(CC1([C@@H](NP(=O)(c2ccccc2)c2ccccc2)[C@H]2C[C@@H]2CCCC)CC1)c1cccc(OC)c1 | 0% | . | . | . | . | .
COc1ccc(S(=O)(=O)N2CCN(S(=O)(=O)c3ccc(OC)cc3)CC2)cc1 | . | 13%[12.7 µM] | -3% | 0% | . | -16%
CCN(CC)CCNC(=O)COc1ccc(Cl)cc1Cl | 16% | ? | -9% | -2% | 21% | -14%
SMILES | Sfp PPTase inh | G9a inh | BAZ2B block | L3MBTL1 block | HP1b binding inh | JMJD2A Tudor inh
Cc1cnc(C(=O)N2CCN(S(=O)(=O)c3cccc(Br)c3)CC2)cn1 | . | . | . | 9% | 19% | -2%
O=C(CSc1nc2cc(S(=O)(=O)N3CCOCC3)ccc2o1)NC1CCCc2ccccc21 (stereo not given) | 10µM* | ? | -5% | 2%[11.4 µM] | -36% | 50µM*
COc1cccc(-c2nnc(SCC3CNC(=O)O3)n2-c2ccc(Cl)cc2)c1 (stereo not given) | 8% | 14µM* | 12% | -7% | 26% | -13%
COc1ccc(NC(=S)Nn2cnnc2)cc1OC | 20µM* | 4µM* | -33% | 0% | ? | 18µM*
O=C(COC(=O)c1ccccc1OC(F)F)Nc1ccc(N2CCCCC2)cc1 | . | 7.9µM* | -6% | -1% | 5% | -23%
O=C1C(=Cc2ccco2)CCCC1=Cc1ccco1 | . | . | . | . | ? | 56µM*
COCc1cc(C)nc2sc(C(=O)Nc3ccccc3O)c(N)c12 | . | 28%[59 µM] | 4% | . | 52% | -4%
CC(=O)Nc1ccc(OCCOc2ccc([N+](=O)[O-])cc2)cc1 | 89µM* | ? | -14% | 0% | 18% | -3%
Cc1ccc(C(O)c2nc3ccccc3n2C)cc1 (stereo not given) | 22% | -14%[59 µM] | -30% | 1% | 32% | 3%
Cc1c(C#N)c(SCC(N)=O)nc2c1CCCC2 | 2% | 26% | 13% | 3% | 23% | 2%
CC1=NOC(=O)/C1=C/c1ccc(N(C)C)cc1 | 4% | ? | -36% | -6% | 14% | -34%
Cc1ccc(C(=O)CSc2nnc(-c3ccncc3)n2C)cc1 | 15% | 1%[59 µM] | -12% | . | -9% | -11%
Fc1ccc(CNC2CCN(Cc3ccccc3)CC2)cc1 | -7% | . | -7% | -6% | 19% | -22%
CN(Cc1ccccc1)C(=S)NC(=O)c1ccc(-c2ccccc2)cc1 | 14% | 83%[59 µM] | -24% | -2% | 42% | 3%
Cc1ccc2cc(CN(Cc3ccc(F)cc3)Cc3nnnn3C3CCCC3)c(=O)[nH]c2c1 | 22µM* | 14µM* | 3% | 0% | 14% | -31%
O=[N+]([O-])c1ccc(S(=O)(=O)NCC2COc3ccccc3O2)cc1 (stereo not given) | 5% | 16%[59 µM] | ? | . | -14% | -30%
CCC(=O)N1c2ccccc2NC2=C(C(=O)CCC2)C1c1ccc(N(C)C)cc1 (stereo not given) | 9% | 50µM* | -5% | -2% | 40% | -19%

Source: PubChem (National Center for Advancing Translational Sciences (NCATS))
